Measured values as given in PubChem BioAssay (EPA / NIEHS).
Results filed as inconclusive are left out. The source made the active and inactive calls. Rule for the calls, unless noted: active = hit-call score of the fitted dose curve at least 0.9, where 1 is the maximum; inactive = score below 0.9.

How the values were obtained:
[1] = CCTE_Shafer_MEA_acute_spike_number: CCTE's Neural Acute Assay for Total Number of Spikes, Shafer Lab (AID 2284008);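 for AC50: curve fitted for decrease in spike count so AC50 reflects inhibitors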
Summary of the method: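 Read-out is the total spike count over 40 min, expressed as percent change from each well's own pre-treatment baseline and fitted in the loss direction against DMSO. Rat cortical neurons were exposed at 0.03-40 uM on DIV 13 or 15.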

[2] = CCTE_Harrill_HTTr_Viability_MCF7: CCTE's 6-hour Cell Viability Assessment for the High-Throughput Transcriptomics (HTTr) Platform, in MCF-7 cells cultured in DMEM + 10% fetal bovine serum, Harrill Lab (AID 2284010)
Summary of the method: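 Eight-point concentration series, six-hour exposure. Propidium iodide exclusion imaged to assess membrane integrity as a cytotoxicity readout; bidirectional fitting was done with DMSO as negative control and activity baseline.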

[3] = CCTE_Harrill_HTTr_Apoptosis_MCF7: CCTE's 6-hour Apoptosis Assessment for the High-Throughput Transcriptomics (HTTr) Platform, in MCF-7 cells cultured in DMEM + 10% fetal bovine serum, Harrill Lab (AID 2284011)
Summary of the method: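 MCF-7 (DMEM + 10% FBS), 384-well; 8-pt dilution series, 6 h chemical exposure; caspase-3/7 activation via CellEvent Caspase 3/7 Green, HCI; bidirectional fit vs DMSO.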

[4] = CCTE_Harrill_HTTr_CellCount_MCF7: CCTE's Cell Proliferation Assessment for the High-Throughput Transcriptomics (HTTr) Platform, Harrill Lab (AID 2284012; active = hit-call score of the fitted dose curve at least 0.9, where 1 is the maximum;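 note: count of Hoechst-stained nuclei per well by high-content imaging in MCF-7 cells; cells exposed to compound for six hours; intended direction is loss of nuclei count meaning fewer cells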)
Summary of the method: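 For this full-screen endpoint, MCF-7 cultures received eight compound dilutions for six hours. Well nuclei counts from Hoechst imaging were analyzed relative to DMSO.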

[5] = CCTE_Shafer_MEA_acute_burst_number: CCTE's Neural Acute Assay for Single-Electrode Bursts, Shafer Lab (AID 2284013)
Summary of the method: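 Burst totals were derived with adaptive spike detection (8x rms threshold) on filtered signals from rat cortical cultures; change relative to pre-treatment baseline after 40-min compound exposure (0.03-40 uM) was fitted in the negative direction against DMSO.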

[6] = CCTE_Shafer_MEA_acute_burst_duration_mean: CCTE's Neural Acute Assay for Mean Burst Duration, Shafer Lab (AID 2284014);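 note: hits are decreases in mean burst duration relative to DMSO controls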
Summary of the method: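 Acute exposure of mature rat cortical networks (DIV 13 or 15) grown on microelectrode arrays to 0.03-40 uM compound. Mean burst duration compared with the 40-min pre-dose baseline over a 40-min post-dose recording at 37 C.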

[7] = CCTE_Shafer_MEA_acute_per_burst_spike_number_mean: CCTE's Neural Acute Assay for Average Number of Spikes Per Burst, Shafer Lab (AID 2284015);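 note: hits are decreases in mean spikes per burst versus baseline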
Summary of the method: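 Primary rat cortical neurons on 48-well MEA plates, treated on DIV 13 or 15 at 0.03-40 uM. Spontaneous activity recorded 40 min before and 40 min after compound at 37 C; percent change in mean spikes per single-electrode burst per well, fitted in the loss direction versus DMSO.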

[8] = CCTE_Shafer_MEA_acute_interburst_interval_mean: CCTE's Neural Acute Assay for Mean Interburst Interval, Shafer Lab (AID 2284016);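 note: percent change of mean interburst interval versus each well's own pre-dose baseline; curves fitted for decrease in interburst interval relative to DMSO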
Summary of the method: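 Primary rat cortical neurons on 16-electrode MEA wells were recorded 40 min at baseline on DIV 13 or 15, then 40 min after compound (0.03-40 uM), at 37 C. Value is percent change in mean interburst interval per well, DMSO as negative control.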

[9] = CCTE_Shafer_MEA_acute_burst_percentage_mean: CCTE's Neural Acute Assay for Percentage of Spikes in a Burst, Shafer Lab (AID 2284017);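 for AC50: curve fitted for loss of signal so potency reflects decreased burst percentage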
Summary of the method: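 Primary rat cortical neurons on 16-electrode MEA wells; 40 min baseline recorded at DIV 13 or 15, then 40 min after compound (0.03-40 uM) at 37 C. Well-mean fraction of spikes in single-electrode bursts; percent change from baseline, DMSO as negative control.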

[10] = CCTE_Shafer_MEA_acute_burst_percentage_std: CCTE's Neural Acute Assay for Standard Deviation of Burst Percentage, Shafer Lab (AID 2284018);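 note: fitted in the negative direction so actives lower burst percentage SD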
Summary of the method: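 Primary rat cortical neurons on 16-electrode MEA wells were recorded 40 min at baseline (DIV 13 or 15), then 40 min after compound (0.03-40 uM), at 37 C. Well value is SD across electrodes of spikes-in-bursts/total spikes; endpoint is percent change, DMSO-referenced.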

[11] = CCTE_Shafer_MEA_acute_per_network_burst_spike_number_mean: CCTE's Neural Acute Assay for Average Number of Spikes in a Network Burst, Shafer Lab (AID 2284019)
Summary of the method: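 Acute exposure of rat primary cortical networks (DIV 13/15) on MEAs; adaptive spike detection at 8x rms noise, 37 C. Percent change in spikes per network burst after 40 min with compound (0.03-40 uM), negative direction vs DMSO.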

[12] = CCTE_Shafer_MEA_acute_per_network_burst_spike_number_std: CCTE's Neural Acute Assay for Standard Deviation of Number of Spikes in a Network Burst, Shafer Lab (AID 2284020);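 note: fitted for decrease in spike-number SD versus DMSO so actives lower it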
Summary of the method: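 Acute MEA exposure, rat cortical neurons, 0.03-40 uM. Per-well % change versus own baseline; DMSO as negative control.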

[13] = CCTE_Shafer_MEA_acute_per_network_burst_electrodes_number_mean: CCTE's Neural Acute Assay for Mean Number of Electrodes in a Network Burst, Shafer Lab (AID 2284021);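 note: curves fitted for decreases only so hits reduce electrodes per burst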
Summary of the method: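 Primary rat cortical networks, mwMEA, 37 C. 20 min stabilization, 40 min baseline, compound 0.03-40 uM, 40 min re-record. Wells need >=10 active electrodes; percent change per well, negative fitting direction.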

[14] = molecular target: Nucleoli Translocation, AR (gene 367) (UniProt P10275); assay: UPITT_HCI_U2OS_AR_TIF2_Nucleoli_Agonist: University of Pittsburgh U2OS Androgen Receptor-Transcriptional Intermediary Factor 2 (AR-TIF2) Agonism High Content Imaging Assay for Nucleoli Translocation (AID 2283998; active = hit-call score of the fitted dose curve at least 0.9, where 1 is the maximum)
Summary of the method: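 Readout is red (AR-RFP) fluorescence localized to nucleoli, measured by high-content imaging and analysed for increase relative to DMSO. Compound series spanned 0.195 to 50 uM final in 0.5% DMSO.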

[15] = molecular target: Ratio of Nucleoli Translocation and Cytoplasm, AR (gene 367) (UniProt P10275); assay: UPITT_HCI_U2OS_AR_TIF2_Nucleoli_Cytoplasm_Ratio_Agonist: University of Pittsburgh U2OS Androgen Receptor-Transcriptional Intermediary Factor 2 (AR-TIF2) Agonism High Content Imaging Assay for Ratio of Nucleoli Translocation and Cytoplasm (AID 2284000; active = hit-call score of the fitted dose curve at least 0.9, where 1 is the maximum;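 note: hits raise the red nucleolar to cytoplasm ratio above vehicle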)
Summary of the method: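 Primary screen at 20 uM final (0.2% DMSO), then triplicate confirmation and dose-response from 0.195 to 50 uM final (0.5% DMSO). Cells: U2OS with AR-RFP and TIF2-GFP. Endpoint is the nucleoli/cytoplasm red-fluorescence ratio, gain-of-signal vs DMSO.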

[16] = CCTE_Simmons_MITO_basal_resp_rate: CCTE's HepG2 Seahorse XF Respirometric Screening Assay at Basal Respiratory State, Simmons Lab (AID 2284001); conditions: actives raise or lower the signal
Summary of the method: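 Readout is oxygen consumption rate after test compound injection, measured by Seahorse XF in HepG2 cells. Seven concentrations from 125 nM up to 100 uM final are tested, and activity in either direction is fitted against DMSO.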

[17] = CCTE_Simmons_MITO_max_resp_rate: CCTE's HepG2 Seahorse XF Respirometric Screening Assay at Maximal Respiratory State [uncoupled], Simmons Lab (AID 2284002); conditions: actives raise or lower the signal
Summary of the method: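 Read-out is oxygen consumption rate at maximal respiration, taken after FCCP uncoupling of compound-treated HepG2 cells. Seven final concentrations from 125 nM to 100 uM were tested, each in three biological replicates.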

[18] = CCTE_Simmons_MITO_viability: CellTiter-Glo Viability Assessment for CCTE's HepG2 Seahorse XF Respirometric Screening Assay [post-hoc], Simmons Lab (AID 2284007; active = hit-call score of the fitted dose curve at least 0.9, where 1 is the maximum;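 for AC50: cells exposed to chemical for 90 min before the ATP read; actives lower ATP signal relative to DMSO baseline meaning reduced viability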)
Summary of the method: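 Post-hoc viability check on the HepG2 respirometry plates: luciferase-based ATP signal measured once, after 90 min compound exposure spanning 125 nM–100 uM final. Activity was referenced to DMSO as baseline.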

DIO1 (gene 1733) = assay: CCTE_GLTED_hDIO1: CCTE's human Deiodinase 1 (DIO1) Inhibition Assay, Great Lakes Toxicology and Ecology Division (GLTED) Lab (AID 2283987; active = hit-call score of the fitted dose curve at least 0.9, where 1 is the maximum;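 note: isolated human DIO1 enzyme in a cell-free setup rather than cells; enzyme activity read as free iodide liberated from substrate via Sandell-Kolthoff colorimetry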)
Summary of the method: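 Inhibition of human deiodinase 1 is scored as reduced iodide liberation after a 3 h enzyme–chemical incubation, detected colorimetrically by the Sandell-Kolthoff reaction against DMSO controls.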

[19] = molecular target: Ratio of Nucleoli Translocation and Cytoplasm, AR (gene 367) (UniProt P10275); assay: UPITT_HCI_U2OS_AR_TIF2_Nucleoli_Cytoplasm_Ratio_Antagonist: University of Pittsburgh U2OS Androgen Receptor-Transcriptional Intermediary Factor 2 (AR-TIF2) Antagonism High Content Imaging Assay for Ratio of Nucleoli Translocation and Cytoplasm (AID 2283999; active = hit-call score of the fitted dose curve at least 0.9, where 1 is the maximum;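 note: antagonists lower the DHT-driven ratio of nucleolar to cytoplasmic red signal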)
Summary of the method: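 This antagonist-mode endpoint tracks AR-RFP localisation, the nucleolus-to-cytoplasm intensity ratio, in TIF2-GFP-coexpressing U2OS cells. DMSO stays at or below 0.5%; testing spans 20 uM single-dose and 0.195–50 uM series, with DHT setting the activity baseline.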

Measured: AC50

Chain of Nucleoli Translocation, AR (gene 367) (P10275 whole entry, looked up): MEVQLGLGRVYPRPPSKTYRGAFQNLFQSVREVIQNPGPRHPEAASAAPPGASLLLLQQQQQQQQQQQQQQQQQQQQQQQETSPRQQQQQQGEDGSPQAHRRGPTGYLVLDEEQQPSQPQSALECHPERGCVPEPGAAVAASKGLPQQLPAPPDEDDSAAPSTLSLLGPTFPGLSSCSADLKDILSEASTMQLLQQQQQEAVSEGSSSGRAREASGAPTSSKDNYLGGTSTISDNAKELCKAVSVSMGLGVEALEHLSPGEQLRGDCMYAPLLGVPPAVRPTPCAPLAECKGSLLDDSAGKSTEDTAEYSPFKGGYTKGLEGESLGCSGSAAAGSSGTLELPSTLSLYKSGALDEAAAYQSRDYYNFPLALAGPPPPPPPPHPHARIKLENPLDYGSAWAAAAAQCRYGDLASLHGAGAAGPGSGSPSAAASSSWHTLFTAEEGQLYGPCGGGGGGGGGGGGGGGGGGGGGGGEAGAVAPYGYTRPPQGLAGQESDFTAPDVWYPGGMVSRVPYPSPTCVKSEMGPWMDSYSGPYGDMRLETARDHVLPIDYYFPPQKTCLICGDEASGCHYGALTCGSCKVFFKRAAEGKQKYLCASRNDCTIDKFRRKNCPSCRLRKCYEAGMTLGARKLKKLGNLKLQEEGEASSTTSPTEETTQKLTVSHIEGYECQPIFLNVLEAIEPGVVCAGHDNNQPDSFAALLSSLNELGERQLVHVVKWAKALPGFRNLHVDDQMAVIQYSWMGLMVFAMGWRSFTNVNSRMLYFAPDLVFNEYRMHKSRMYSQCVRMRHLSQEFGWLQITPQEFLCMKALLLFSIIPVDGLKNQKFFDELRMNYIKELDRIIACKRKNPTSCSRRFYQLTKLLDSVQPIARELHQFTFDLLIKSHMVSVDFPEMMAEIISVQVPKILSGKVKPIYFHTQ
Chain of Ratio of Nucleoli Translocation and Cytoplasm, AR (gene 367) (P10275 whole entry, looked up): as above

CC(C)N1C(=O)c2ccccc2NS1(=O)=O
inactive: [1] | [2] | [3] | [4] | [5] | [6] | [7] | [8] | [9] | [10] | [11] | [12] | [13]

Clc1cccc(C(Cl)(Cl)Cl)n1
inactive: [14] | [15] | [2] | [4]

Cn1c(-c2ccccc2)cc(-c2ccccc2)[n+]1C
active: [16] 41.9 µM | [17] 20 µM | [1] 1.05 µM | [5] 1.15 µM | [9] 31.4 µM | [13] 20 µM
inactive: [18] | [2] | [3] | [4] | [6] | [7] | [10] | [11] | [12]

Cc1cnc(C2=NC(C)(C(C)C)C(=O)N2)c(C(=O)O)c1 (centres undefined)
inactive: [14] | [15] | [2] | [3] | [4]

CC(C)=CC1C(C(=O)OCc2coc(Cc3ccccc3)c2)C1(C)C (centres undefined)
active: [8] 31.2 µM | [9] 15 µM | [10] 20 µM | [12] 20 µM | [13] 8.62 µM
inactive: [16] | [17] | [1] | [2] | [5] | [6] | [7] | [11]

CCCCOCN(C(=O)CCl)c1c(CC)cccc1CC
active: DIO1 (gene 1733) 37.9 µM | [19] 11 µM
inactive: [14] | [15] | [2] | [4]

CCSC(=O)N1CCCCCC1
inactive: [16] | [17] | [2]

CCCCC(O)(Cn1cncn1)c1ccc(Cl)cc1Cl (centres undefined)
active: [14] 78.4 µM | [15] 77.3 µM | [16] 41 µM | [17] 60.5 µM | [18] 10.1 µM
inactive: [19] | [1] | [2] | [3] | [4] | [5] | [6] | [7] | [8] | [9] | [10] | [11] | [12] | [13]

CCCCC(C#N)(Cn1cncn1)c1ccc(Cl)cc1 (centres undefined)
inactive: [16] | [17] | [2] | [4]

COCC(=O)N(c1c(C)cccc1C)C(C)C(=O)OC (centres undefined)
active: [16] 36.2 µM
inactive: [17] | [1] | [2] | [3] | [5] | [6] | [7] | [8] | [9] | [10] | [11] | [12] | [13]

COc1ccc(-c2ccccc2)cc1NNC(=O)OC(C)C
inactive: [14] | [19] | [15] | [16] | [17] | [2]

Clc1nc(Cl)nc(Nc2ccccc2Cl)n1
inactive: [1] | [2] | [3] | [4] | [5] | [6] | [7] | [8] | [9] | [10] | [11] | [12] | [13]

Cc1cc(C)nc(Nc2ccccc2)n1
inactive: [2]

N#Cc1c(Cl)cccc1Cl
inactive: [2]

O=P(O)(O)CCCl
inactive: [2]

O=C(O)c1c(Cl)ccc2cc(Cl)cnc12
inactive: [2] | [3]

CC1(C)CON(Cc2ccccc2Cl)C1=O
inactive: [2]

CC(C)Nc1nc(Cl)nc(NC(C)C)n1
inactive: [2]

Cc1nc(N(C)C)nc(OC(=O)N(C)C)c1C
inactive: [1] | [2] | [3] | [5] | [6] | [7] | [8] | [9] | [10] | [11] | [12] | [13]
